Test results as given in the supplement of paper PMC3334620.
Over roughly 33,000 sequences, “E-score (-0.5 to 0.5)” has its median near -0.0034; the highest 2% begin near 0.25. For the sample, the highest values were picked, then their nearest neighbours and some sequences at random.

What follows are sequences tested against T1, Yap3 (UniProt P38749) (assay: PBM E-score (8-mer binding enrichment) (E-score (-0.5 to 0.5)); higher = stronger / more preferred TF binding). Conditions: protein concentration: 100 nM; construct: GST-full length.
T1 sequence: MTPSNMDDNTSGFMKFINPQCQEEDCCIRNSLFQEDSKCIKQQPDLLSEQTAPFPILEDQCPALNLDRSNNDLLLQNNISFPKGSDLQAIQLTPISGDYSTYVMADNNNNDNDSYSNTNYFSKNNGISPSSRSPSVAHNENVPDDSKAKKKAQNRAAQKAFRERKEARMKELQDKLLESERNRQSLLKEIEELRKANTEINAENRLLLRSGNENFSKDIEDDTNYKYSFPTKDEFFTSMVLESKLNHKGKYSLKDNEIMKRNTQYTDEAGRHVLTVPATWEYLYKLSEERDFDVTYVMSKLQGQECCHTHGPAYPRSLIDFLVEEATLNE
Summary of the method: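 Each ungapped eight-base word and its reverse complement, pooled, received an E-score from the Universal PBM Analysis Suite. Underlying scans, normalised with masliner, recorded fluorescent anti-GST bound to GST-tagged yeast transcription factors. These were applied at about 100-200 nM to universal all-10-mer Agilent arrays double-stranded by primer extension.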

Sequence	PBM E-score
CGCACATA	-0.0836
AAGGATTC	-0.129
CGTTCATA	-0.0126
GGGCTCCA	-0.262
CGCTACAC	-0.0665
CTAGTTAA	0.26
ATACATTA	0.266
GCACATAA	0.131
ACAAGGAT	0.113
CATTTATA	0.215
ATATTCTC	0.295
GAGTGGAC	-0.0806
CCTGTTCC	-0.0284
CGAGCATC	0.00988
CGAAGTAA	0.0985
CTTGTATA	0.127
CTTAAATA	0.092
ATCGACAT	0.0988
GTGTAACA	-0.00489
ATTGTCCG	0.216
ACCAAAAT	0.0693
CATGCGCA	0.0286
TAGGGCAA	-0.0175
AAAATAGT	0.12
ATCTACTA	0.185

Sequence	PBM E-score
TACTGAAA	0.273
AGTTGAAC	0.00888
CATGAATA	0.0196
CCCTTGAC	-0.0534
GAAATTAC	0.265
CTTACTTA	0.113
ATATTACC	0.276
CTTTTACC	0.197
CCTCGCAC	-0.133
CGCGTGGA	-0.183
AGTAATGA	0.208
ACCAATAT	0.254
AAATTAGG	0.196
GGTCTAGA	-0.104
CTAAAGTA	-0.0221
GCGGCCTA	-0.0845
ATCTGCCG	0.101
AAAATATC	0.257
AGACATCC	-0.152
CATCGCAC	-0.0244
AAATGATA	0.275
GCAATTAA	0.112
ACACCAGG	-0.237
CTGCTCCA	-0.0981
ATTACTCG	0.23

Sequence	PBM E-score
CAGAAGCA	0.137
ATCTATAA	0.0384
CGATATTA	0.358
ATAAATAC	0.325
TAAATGAA	0.117
AATGCTCT	-0.0877
AACAATAA	0.179
CATATTAC	0.282
CATATGAA	0.132
GCAGATAA	-0.0214
ACGAAGAA	0.282
AAAGAGAT	-0.0227
ACGAAGAT	0.0321
ACTAATCA	0.255
CTTATATC	0.218
TAAAAACA	0.246
CCAGTTCG	-0.114
GTACATTA	0.0635
AGAGACGC	0.0051
GTTACTCA	0.161
AATTGGGG	-0.023
GTGACTAA	0.262
CTTATGAA	0.0398
ACTCTAGA	0.0228
CTTGGTAC	0.172

Sequence	PBM E-score
CATTACGA	0.149
ATGACAAA	0.307
ATAAATTG	0.312
TGACATAA	0.3
GCCAAGTA	-0.0708
GTCCTAAC	-0.0915
CTGCGATC	-0.0633
GGATCAAA	0.111
AGTAATAC	0.113
GCGGTAGA	0.00783
GATATTCA	0.0491
GATATATA	0.271
CAAAGTGA	0.0818
CGATCGAC	0.14
AACCATAA	0.15
GAAAAATA	0.114
AATTGTTC	0.257
TGTACCAA	0.0503
CTTTAAGA	0.0783
ATCTTCTA	0.0985
ACCGTCGG	-0.163
AATACACC	0.272
ACGCACCC	-0.243
ACTATATC	0.227
TAGAGCAA	-0.0378

Sequence	PBM E-score
ACCCCCAT	-0.246
CGTTCTGA	-0.106
GAAATCAA	0.0981
CTGTATTA	0.258
ACAGGTCG	-0.0506
CTTGAATA	0.113
ATTAAATG	0.266
ACCCGCAA	-0.239
GTATTAAA	0.141
CAAGCAAA	0.00556
AAAATAAA	0.204
GTAATTAC	0.306
AACCACCG	-0.0601
GTAGCCGA	-0.114
AATCCTGC	0.0275
ACAATTCC	0.0667
ATTGGGGC	-0.0386
TTACATAA	0.416
AACGGCGG	-0.208
ATGATTTA	0.202
AAGGAAAA	0.156
AAGGTCAT	-0.047
AGAGAAAA	0.0508
CATTATTA	0.334
CTGGGCCC	-0.273

Sequence	PBM E-score
CAATGATA	0.137
ATATGATC	0.294
AAACGGAT	0.277
ACCAATTA	0.274
CTAATTAC	0.253
GCTCCTCC	-0.294
CAGTTTGC	0.124
AGTATAAA	0.304
ATCCGTTC	0.057
CACAGTAG	0.0618
CCTACCCG	-0.174
GTATAAAC	0.206
AGTTATTA	0.184
CGAGTACG	-0.147
AATAGTAG	0.206
TGACTGCA	-0.167
AATCGACT	-0.0232
ATTTTATG	0.21
AACGCGCA	0.103
CACTACTG	0.0352
ATTGTATG	0.151
AATAACAC	0.288
CGCGTCGA	0.0342
ATGACAAC	0.189
ATGACTAC	0.0437

Sequence	PBM E-score
AATATGGC	0.0119
AAGCTTTG	0.0373
AACATAAC	0.269
CGTGTGTA	0.172
GACTAAAA	0.0994
ATTATGCG	0.297
ACAATACA	0.0763
AAAATAGC	-0.0905
AATGTGAC	0.145
AACTGCTA	0.00439
TATAATAA	0.287
AATATGGA	0.123
AATTTACG	0.239
AATGATAA	0.177
AATATTCA	0.223
GGCACTAA	0.107
AGTTAGTC	0.0694
GATAGACA	0.0506
GAGACGGC	-0.138
AATGGTCC	0.113
AAACCCTT	0.0938
ATGACAAG	-0.0324
GAATAAGA	0.109
GCAATTAC	0.102
AAAATATA	0.19
